Bioassay records (PubChem BioAssay)
The list is not random: actives were taken first. Their share in the collection is about 22%.
CYP2C9 inhib: blocks human cytochrome P450 2C9; P11712; CYP2C9 Supersomes, luciferin-H conversion, luminescence; inhibition, % at 5 µM; actives 20% (n = 96,000);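 active means blocking of liver enzyme CYP2C9 beyond about 50% at 5 µM, limit read from the data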
Target sequence (P11712 whole entry, looked up): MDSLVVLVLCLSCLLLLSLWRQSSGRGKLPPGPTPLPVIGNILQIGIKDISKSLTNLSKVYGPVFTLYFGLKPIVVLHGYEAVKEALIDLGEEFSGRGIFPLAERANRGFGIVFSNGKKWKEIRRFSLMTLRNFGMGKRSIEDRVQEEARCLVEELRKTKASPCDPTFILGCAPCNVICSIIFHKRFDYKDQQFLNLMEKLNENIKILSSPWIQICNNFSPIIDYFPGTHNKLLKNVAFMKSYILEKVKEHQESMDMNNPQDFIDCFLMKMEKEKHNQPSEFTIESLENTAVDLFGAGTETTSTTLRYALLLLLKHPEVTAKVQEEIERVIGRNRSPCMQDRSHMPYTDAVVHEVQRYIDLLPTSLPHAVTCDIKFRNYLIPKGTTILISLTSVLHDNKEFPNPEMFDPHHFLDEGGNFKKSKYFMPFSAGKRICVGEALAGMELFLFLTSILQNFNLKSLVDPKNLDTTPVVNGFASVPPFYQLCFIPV
F-actin modifier: cytoskeleton assembly modification; AID 836; actives 0.18% (n = 91,000); inhibition, % at 2 µM; HUVEC TNFa F-actin phalloidin imaging, high content;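 active means inhibition above the batch mean plus 3 SD and confirmed as a hit by visual image inspection, cut at about 30% in these data, passing the limit was not always enough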
E-sel TNF inh: blocks E-selectin expression induced by TNF alpha | actives 0.71% (n = 120,000) | inhibition, % at 2 µM | HUVEC TNFa-induced E-selectin immunofluorescence, high content | AID 1246;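 active means inhibition above the batch mean plus 3 SD, and confirmed as a hit on visual image review, cut at about 43% in these data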;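 further: 0% = TNF-stimulated DMSO wells and 100% = unstimulated control wells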
CYP2C19 act: increases human CYP2C19 enzyme activity | P33261 | recombinant CYP2C19, luciferin-H EGE luminescence; stronger effect = higher value; 0 = fully inhibited enzyme, 1 = untreated enzyme | activation factor at 5 µM | 96,000 tested, under 10 active | AID 1025;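 active means activation factor of at least 2 at 5 µM in the primary screen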;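 further: 0 = wells with 2.5 mM tranylcypromine and 1 = vehicle-only wells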
CYP2C19 inhib: inhibitors of human CYP2C19; P33261; CYP2C19 Supersomes, luciferin-H EGE luminescence, 30 min; inhibition, % at 5 µM; actives 21% (n = 96,000);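 active means CYP2C19 inhibition above a set limit at 5 µM in the primary screen, cut at about 50% in these data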;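 further: plate controls were negative control wells for no effect and 2.5 mM tranylcypromine positive control for full effect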
CYP2C9 act: increases human cytochrome P450 2C9 activity. P11712. recombinant CYP2C9, luciferin-H conversion, luminescence; stronger effect = higher value; factor 1 = untreated enzyme, 0 = blocked. activation factor at 5 µM. actives 1.4% (n = 96,000);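 active means activation factor of 2 or more for CYP2C9 at a 5 µM dose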;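 further: 0 = sulfaphenazole-blocked wells and 1 = vehicle-only wells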
* hit, by the source's call; nt = no result given.

SMILES | CYP2C9 inhib | F-actin modifier | E-sel TNF inh | CYP2C19 act | CYP2C19 inhib | CYP2C9 act
COCCOc1cc(Nc2nnc(C(F)(F)F)s2)c(Cl)cc1Cl | 92* | 19 | -14 | 0.3 | 66* | 0.1
CN(Cc1ccccc1)S(=O)(=O)c1ccc(S(=O)(=O)N(Cc2ccc(F)cc2)C2CCCC2)cc1 | 58* | 5 | -21 | 1.1 | -6 | 0.4
C=CCN1C(=O)C(CC(=O)O)SC1=Nc1c(C)n(C)n(-c2ccccc2)c1=O (stereo not drawn) | -11 | 11 | 16 | 0.9 | 12 | 1.1
OC1CN=C2C=CC=CN2C1 (stereo not drawn) | 8 | -22 | 22 | 1 | -3 | 0.9
COc1ccc(/C=N/n2c(SC)nnc2-c2ccccc2)c(OC)c1OC | 67* | -13 | nt | 0.2 | 79* | 0.3
CCOC(=O)c1ccc2c(c1)nc(SC/C(O)=C(\C#N)c1nc3ccccc3[nH]1)n2CC | 14 | nt | -51 | 0.8 | 17 | 0.9
Cc1cc(NC(=O)CCC(=O)N(CC(=O)NC2CCCC2)Cc2ccco2)no1 | 20 | -5 | 18 | 0.9 | 13 | 0.8
CCOC(=O)C1=C(C(F)(F)F)Nc2ncnn2C1c1cccc(OC)c1OC (stereo not drawn) | nt | nt | -3 | nt | nt | nt
CCCn1c(SCC(=O)Nc2ccccc2N2CCOCC2)nc2c1c(=O)n(C)c(=O)n2C | nt | -5 | -9 | nt | nt | nt
Cc1ccc(NC(=O)CCn2cnc3ccccc3c2=O)cc1Cl | nt | nt | -40 | nt | nt | nt
CN(C)CCNc1oc(COc2ccc(-c3ccccc3)cc2)nc1C#N | 16 | 8 | 5 | 0.8 | 23 | 0.8
O=C(NCCC1=CCCCC1)C1CCCN(S(=O)(=O)c2cccnc2)C1 (stereo not drawn) | 54* | -19 | -27 | 0.4 | 58* | 0.5
Cc1ccc(-n2ncc3c(NCCCN4CCOCC4)ncnc32)c(C)c1 | -2 | -4 | 5 | 1.1 | -11 | 1
CCCCn1c(=O)cc(O)c2ccccc21 | -20 | -2 | -14 | 1.1 | -14 | 1.2
Cc1ccc(C(=O)N2CCN(c3ccc(NC(=O)c4ccc(Br)o4)cc3)CC2)cc1 | 50* | -16 | -9 | 0.7 | 28 | 0.5
O=C(Nc1ccncc1)c1ccc2c(c1)C(=O)N(C1CCCCC1)C2=O | 92* | nt | -8 | 0.2 | 76* | 0.1
N#Cc1ccc(COC(=O)CSc2nnc(N)s2)cc1 | nt | nt | -3 | nt | nt | nt
O=C(Nc1ccc(Br)cc1)/C(=C/c1cccc([N+](=O)[O-])c1)NC(=O)C1CCCCC1 | 46 | 0 | nt | 0.6 | 41 | 0.5
Cc1nc2ccccc2c(=O)n1Nc1cccc(Cl)c1 | nt | nt | -8 | nt | nt | nt
Cc1ccc(-n2c(C)cc(C(=O)COC(=O)C3=NNC(=O)CC3)c2C)cc1 | 52* | -12 | -31 | 0.4 | 62* | 0.5
COc1cc(NC(=O)c2ccc3c(c2)OCO3)ccc1NC(=O)C(C)C | 44 | -3 | -21 | 0.5 | 45 | 0.6
Cc1ccc(-n2c(SCC(=O)NCc3ccco3)nc3sc4c(c3c2=O)CC(C)(C)SC4)cc1 | 40 | -13 | -26 | 1 | -1 | 0.6
Cn1cc([N+](=O)[O-])c(C(=O)NCc2ccco2)n1 | nt | nt | 4 | nt | nt | nt
Cc1noc(C(=O)Nc2ccccc2C(F)(F)F)c1Cl | -1 | 33 | nt | 1 | 0 | 1
Cc1ccc(C(=O)Nc2ccc(S(=O)(=O)N3CCc4ccccc4C3)cc2)o1 | 29 | 24 | 15 | 0.4 | 61* | 0.7
SMILES | CYP2C9 inhib | F-actin modifier | E-sel TNF inh | CYP2C19 act | CYP2C19 inhib | CYP2C9 act
CCN(CC)S(=O)(=O)c1ccc(O)c(C(=O)OCC(=O)Nc2ccc(OC(F)(F)F)cc2)c1 | nt | nt | -7 | nt | nt | nt
O=C(NC1CCCCC1)C(c1ccccc1)N1CCCC1 (stereo not drawn) | -9 | nt | -12 | 0.3 | 71* | 1.1
COc1cc(OC)c(S(=O)(=O)N2CCCCC2)cc1S(=O)(=O)N1CCCCC1 | 43 | -3 | -8 | 0.4 | 64* | 0.6
Nn1c(SCC(=O)N2CCCc3ccccc32)nncc1=O | nt | nt | -21 | nt | nt | nt
CC1CCN(c2ncnc3c2cnn3Cc2ccc(Cl)cc2)CC1 | 76* | -8 | nt | 0.6 | 38 | 0.2
CC(C)c1nc(C#N)c(NCCCn2ccnc2)o1 | 91* | -19 | -20 | 0 | 100* | 0.1
C=CCn1c(-c2csc(-c3ccccc3)n2)n[nH]c1=S | 21 | 4 | nt | 0.8 | 20 | 0.8
NC(=O)C1(N2CCCCC2)CCN(C(=O)NC2CCCCC2)CC1 | 13 | 34 | 8 | 1 | 2 | 0.9
COc1ccc(C)cc1NS(=O)(=O)c1ccc(NS(=O)(=O)c2ccc(NC(C)=O)cc2)cc1 | 66* | -18 | -11 | 0.4 | 62* | 0.3
O=C(NCCc1ccccc1)c1ccccc1NS(=O)(=O)N1CCCC1 | 86* | -43 | 2 | 0.1 | 89* | 0.1
CCCOc1ccc(-c2nn(-c3ccccc3)cc2/C=C2\SC(=S)N(C3CCS(=O)(=O)C3)C2=O)cc1 (stereo not drawn) | 6 | 28 | 9 | 1 | 2 | 0.9
CC(C)Sc1nc2c(c(=O)[nH]1)C(c1cccs1)C1=C(CC(C)(C)CC1=O)N2 (stereo not drawn) | 68* | 19 | 20 | 0.7 | 33 | 0.3
Cc1cccc(N2CCN(C(=O)COc3cc(=O)n(C)c4ccccc34)CC2)c1C | -6 | -11 | -1 | 0.5 | 51* | 1.1
CSc1nsc(SCC(=O)N2CCN(c3ccccc3)CC2)n1 | 76* | -13 | 8 | 0.3 | 73* | 0.2
CC(C)=C1C2CCC1C1C(=O)N(CCc3ccccc3)C(=O)C21 (stereo not drawn) | nt | nt | -14 | nt | nt | nt
CN(C)C(=O)c1ccccc1Sc1ccc(Cl)cc1Cl | 58* | 15 | 13 | 0.1 | 95* | 0.4
N#Cc1c(C(F)(F)F)cc(-c2cccs2)nc1SCc1ccc(Cl)nc1 | 56* | -1 | -34 | 0.9 | 8 | 0.4
CC1=C(C#N)C(Nc2ccc(Cl)cn2)(C(F)(F)F)C(=O)N1 (stereo not drawn) | 21 | 11 | -8 | 0.2 | 83* | 0.8
COc1ccc(N2CCN(C(=O)Cc3coc4cc(C)ccc34)CC2)cc1 | nt | nt | 9 | nt | nt | nt
CCCCC(CC)C(=O)NCc1ccccc1OC (stereo not drawn) | -1 | 4 | 3 | 0.5 | 53* | 1
Nn1cnnc1SCC(=O)Nc1ccc(C2CCCCC2)cc1 | 16 | nt | -23 | 0.9 | 11 | 0.8
COc1cc(CNCCCN2CCOCC2)cc(Br)c1OCC(=O)N1CCCCC1 | -9 | -7 | -18 | 1.1 | -9 | 1.1
Cc1ccc(-c2nnc(CSc3nnc(COc4ccccc4)n3-c3ccc(C)cc3)o2)cc1 | 71* | nt | nt | 0.6 | 36 | 0.3
CCCCC(CC(O)COCC(C)C)C(=O)NN (stereo not drawn) | nt | nt | -16 | nt | nt | nt
CCN(CC)S(=O)(=O)c1ccc(-n2cnnn2)c(C)c1 | 4 | 34 | -10 | 0.6 | 36 | 1
CCOC(=O)CSc1nc2ccc(S(=O)(=O)N3CCOCC3)cc2[nH]1 | 21 | 2 | -27 | 0.9 | 6 | 0.8
CCc1c(C(=O)Nc2cc(C)ccc2OC)[nH]c(C)c1C(C)=O | 35 | 13 | 2 | 0.4 | 55* | 0.7
Cn1c(CSCc2ccccc2)nnc1SCC(=O)Nc1nccs1 | nt | 9 | -5 | nt | nt | nt
CCN(CCCNC(=O)CC(C(=O)N1CCc2ccccc21)n1ccnc1)c1ccccc1 (stereo not drawn) | 32 | -27 | 21 | 0.1 | 94* | 0.7
COc1ccc(CNC(=O)CN(Cc2cccs2)C(=O)CCC(=O)Nc2ccccn2)cc1 | nt | nt | -17 | nt | nt | nt
